This passage reports max response and Potency results from PubChem BioAssay AID651813 (National Center for Advancing Translational Sciences (NCATS), 2012).

Among all 2,100 compounds or so, about 1,100 (52%) were called active. Another 27% or so got no clear call; they are omitted. Calls come from the whole dose curve; as a rule, active = well fitted inhibition curve with a large enough effect; inconclusive = small, poorly fitted or top-dose-only effect; inactive = no such curve, though single readings can be large or run the other way. So high a share suggests a set chosen from earlier hits. This is one part of the list.
Potency is the fitted concentration of half-maximal effect.

The assay deals with DNA dC->dU-editing enzyme APOBEC-3G (Homo sapiens) (UniProt Q9HC16). Description: qHTS for inhibitors of Vif-A3G interactions: Cherry picks counterscreen.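 For max response: max response given as percent of control signal.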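 Note: hits raise yellow fluorescence by blocking Vif-driven A3G-eYFP degradation; nearly all actives have a fitted effect of over 70% in size.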 The note with it: HeLa A3G-eYFP + Vif (tagged APOBEC3G with the HIV-1 protein that degrades it), eYFP fluorescence, 24 h. The gist of the method: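 Readout is eYFP fluorescence (488 nm excitation, 500-530 nm emission) measured on Acumen Explorer after 24 h compound exposure, several concentrations, at 37 deg C. Cells: HeLa stably co-expressing Vif and C-terminally eYFP-tagged A3G; MG132 positive control.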
DNA dC->dU-editing enzyme APOBEC-3G (Homo sapiens), sequence (Q9HC16 whole entry, looked up): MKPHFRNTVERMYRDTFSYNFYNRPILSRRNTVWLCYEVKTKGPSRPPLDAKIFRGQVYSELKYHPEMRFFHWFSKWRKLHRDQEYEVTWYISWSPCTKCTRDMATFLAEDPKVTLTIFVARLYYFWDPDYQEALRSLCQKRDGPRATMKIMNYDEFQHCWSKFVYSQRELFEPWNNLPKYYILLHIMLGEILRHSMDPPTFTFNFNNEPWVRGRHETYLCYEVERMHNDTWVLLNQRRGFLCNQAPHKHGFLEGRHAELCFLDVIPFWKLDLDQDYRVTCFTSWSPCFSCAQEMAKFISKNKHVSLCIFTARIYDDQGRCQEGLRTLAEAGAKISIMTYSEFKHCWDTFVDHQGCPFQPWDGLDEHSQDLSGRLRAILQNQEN
Turning to `COC(=O)c1sccc1S(=O)(=O)N(CC(=O)Nc1cc(F)ccc1F)c1ccc(C)c(C)c1`, the max response was -2.7% (inactive).
On the same count and under the same terms, the figure for `CCOc1ccc(/C=N/NC(=O)c2cc3c(OC)cccc3[nH]2)cc1` is 2.03% (inactive).
Consider `CCCCn1c(N)c(N(CC(C)C)C(=O)Cc2ccc(S(=O)(=O)N3CCOCC3)s2)c(=O)[nH]c1=O`, for which the Potency was 18.4 µM (active).
As to `COc1ccccc1C1=NOC(COc2ccc3c(C)cc(=O)oc3c2)C1` (centres undefined), the Potency was 0.559 µM (active).
Take `O=[N+]([O-])c1ccccc1SNc1ccccc1`: the max response is -7.81% (inactive).
As for `CC1(C)Cc2nc3sc4c(=O)n(CC(=O)NCc5ccccc5)cnc4c3cc2CO1`, the Potency is 3.96 µM (active).
In the case of `O=C(NC1CC1)c1cccc2c1C(=O)c1ccc(N3CCC(Cc4ccccc4)CC3)cc1S2(=O)=O`, the Potency is 20.6 µM (active).
As for `COc1ccc(S(=O)(=O)Nc2cc(Sc3ncn[nH]3)c(O)c3ccccc23)cc1`, the max response was -11.5% (inactive).
For `CC(=O)C1=C(C)NC(SCC(=O)c2ccc(Cl)cc2)=C(C#N)C1c1ccco1` (centres undefined), the Potency is 16.4 µM (active).
Consider `O=C(c1cc(-c2ccncc2)nc2ccccc12)N1CCN(c2ccccn2)CC1`, for which the Potency was 9.94 µM (active).
For the compound `Cc1cc(/C=C2\SC(=S)N(Cc3ccco3)C2=O)c(C)n1-c1ccccc1`, the Potency was 23.1 µM (active).
Turning to `COc1cccc(C2=CC(c3cccs3)n3nnnc3N2)c1` (centres undefined), the Potency is 2.8 µM (active).
Turning to `COc1cc(C2C3=C(COC3=O)Oc3cc4c(cc32)OCO4)ccc1OC(C)=O` (centres undefined), the Potency was 1.77 µM (active).
As for `C=CCN1C(=O)/C(=C/c2ccc(O)c(OC)c2)S/C1=N/c1nccs1`, the Potency was 4.61 µM (active).
As to `Cn1nnnc1SCCNCc1cc(Br)ccc1OCc1ccccc1Cl`, the max response was -13.4% (inactive).
Consider `CC(=O)c1cccc(-c2ccnc3c2CC(C(=O)Nc2ccc(Cl)cc2)O3)c1` (centres undefined), for which the Potency is 12.5 µM (active).
`CCOc1cc(/C=C(\C#N)c2nc(-c3cccs3)c(NC(C)=O)s2)ccc1O`: the max response is 51.1% (inactive).
For `COCCNC(=S)NN=C1CCCCCC1`, the max response was 0.0981% (inactive).
With `Cn1nnc2c[n+](CC(=O)c3ccc(Cl)cc3)cc(Br)c21`, the Potency is 19.8 µM (active).
For `Cc1ccc(-c2nc3ncccc3o2)cc1NC(=O)c1ccc([N+](=O)[O-])o1`, the max response is 3.91% (inactive).
As to `CCOC(=O)COn1c(=O)c(-c2ccc(Br)cc2)[n+]([O-])c2ccccc21`, the max response was 4.24% (inactive).
Take `COc1ccccc1N1CCN(c2ncnc3c2oc2ccccc23)CC1`: the Potency was 3.14 µM (active).
Turning to `O=C(Nc1nc(NC(=O)c2ccco2)n(-c2ccccc2)n1)c1ccccc1`, the max response was -0.0667% (inactive).
In the case of `CCOC(=O)C1C(=O)C=C(/C=C/c2ccc(N(C)C)cc2)CC1c1ccccc1` (centres undefined), the Potency was 4.61 µM (active).
As for `COc1cc(/C=C/c2ccnc3ccccc23)ccc1N(C)C`, the Potency is 18.4 µM (active).
Regarding `CCC(=C/c1sc2ccc3ccccc3c2[n+]1C)/C=C1\Sc2ccc3ccccc3c2N1C`, the max response is -21.8% (inactive).
Consider `N#Cc1cccn1-c1nccc(-c2cccs2)n1`, for which the Potency is 8.86 µM (active).
The same measure, in the same setting: the figure for `CCN(C)c1ccc(/C=C/c2ccnc3ccccc23)cc1` is 18.4 µM (active); for `Cn1c(N)c(-c2ccccc2)c2ccc([N+](=O)[O-])cc2c1=O` it is 5.59 µM (active); for `COc1cc(C(=O)NCCOc2cc(C)cc(C)c2)cc(OC)c1OC` it is 3.14 µM (active).
`COCCNC(=O)C(=O)Nc1ccc2c(c1)N(S(=O)(=O)c1cccs1)CCC2`: the Potency was 6.27 µM (active).
Take `COc1ccccc1Nc1nnc(SCC2CCCCO2)s1` (centres undefined): the Potency was 17.7 µM (active).
Turning to `Cc1ccc(NC(=O)c2ccc(NCC3CCCO3)c([N+](=O)[O-])c2)cc1Cl` (centres undefined), the Potency is 20.6 µM (active).
For the compound `O=C(/C=C/c1ccc(Cl)cc1)c1ccc([N+](=O)[O-])o1`, the Potency is 12.5 µM (active).
As to `O=C(CCc1ccccc1)Nc1ccc(Cl)cn1`, the Potency was 7.9 µM (active).
As to `COC1=C/C(=C/c2c(N)n3nc(-c4ccc(C)cc4)sc3nc2=O)C=CC1=O`, the Potency is 20.6 µM (active).
Consider `Nc1c(C(=O)Nc2ccc(S(=O)(=O)N3CCCC3)cc2)sc2nc3ccc(OC(F)(F)F)cc3cc12`, for which the Potency was 18.4 µM (active).
As to `O=C(C(=Cc1ccccc1)CN1CCCCC1)c1ccccc1`, the Potency is 3.14 µM (active).
In the case of `O=C(NC(=S)Nc1c(Cl)cc(Cl)cc1Cl)c1ccccc1`, the max response is 6.93% (inactive).
With `Cc1ccc(C2=NN(C(=O)c3cccs3)C(c3ccccc3O)C2)cc1` (centres undefined), the max response is 20.9% (inactive).
For the compound `O=C(Nc1ccc(Cl)cc1)Nc1ccon1`, the max response is -27.2% (inactive).
Consider `CCOC(=O)N1CCN(/C=C(\C#N)c2nc3ccccc3s2)CC1`, for which the Potency was 23.1 µM (active).
As for `Cc1cnc(NC(=O)CC(C)c2ccccc2)s1` (centres undefined), the Potency is 5.59 µM (active).
For the compound `COc1ccc(-c2c(C#N)c(N)nc(Sc3ccc(Cl)cc3)c2C#N)cc1`, the max response was -11.5% (inactive).
For the compound `COc1ccc(-c2ccnc(-c3ccc(O)cc3)n2)cc1`, the Potency is 1.58 µM (active).
`COc1ccc(OC)c(-c2cc(-c3cccnc3)nc(N)c2C#N)c1`: the Potency is 5.59 µM (active).
On the same count and under the same terms, with `COC(=O)C1CCC(=O)N1C(c1ccc(OC)cc1)c1cc(OC)c(OC)c(OC)c1` (centres undefined) the figure was 0.559 µM (active); with `Cc1ccc(C)c(NC(=O)N2CC=C(c3c[nH]c4ccccc34)CC2)c1`, 16.4 µM (active).
For `CCn1c(=O)c2cc(C(=O)NCCCOC)sc2c2ccccc21`, the Potency is 7.04 µM (active).
Turning to `Cc1cc(N2CCN(C)CC2)ccc1NC(=O)c1c2c(nc3ccccc13)CCN(Cc1ccccc1)C2`, the max response was 4.5% (inactive).
In the case of `COc1cccc(Cn2c(-c3nonc3N)nc3ccccc32)c1`, the Potency was 1.25 µM (active).
On the same count and under the same terms, with `O=C(N/N=C/c1cccs1)c1n[nH]c2c1CCC2` the figure was 4.44 µM (active).
Take `O=C(Nc1ncc(Cc2ccc(SC(F)F)cc2)s1)c1ccccc1`: the Potency was 1.98 µM (active).
`CCN(CC)CCCNc1ccc2ncn3c4ccc(O)cc4c(=O)c1c23`: the Potency is 23.1 µM (active).
Regarding `COc1ccc(NC(=O)C2(C)Cc3c(-c4cccc(NC(C)=O)c4)ccnc3O2)cn1` (centres undefined), the Potency was 1.98 µM (active).
The same measure, in the same setting: the figure for `CCOc1cc(/C=C2\CN(C)C/C(=C\c3ccc(O)c(OCC)c3)C2=O)ccc1O` is 5.59 µM (active).
Regarding `CCN1C(=O)/C(=C/c2ccc(N3CCCC3)cc2)NC1=S`, the max response is 47.9% (inactive).
As to `COc1cccc(C(=O)Nc2ccc(N3CCCC3)cc2)c1`, the Potency was 5.59 µM (active).
For the compound `CCC(=O)Nc1nonc1-c1nc2ccccc2n1Cc1ccccc1`, the Potency was 14 µM (active).
Regarding `COC(=O)C1=COC(C)C2CN3CCc4c([nH]c5cc(OC)c(OC)cc45)C3CC12` (centres undefined), the max response was -25.2% (inactive).
Consider `Cc1ccc2nc(/C(C#N)=C/c3ccc(-c4ccccc4C(=O)O)o3)[nH]c2c1`, for which the max response is 43.5% (inactive).
Still for that read-out and setting: the figure for `COc1ccc(-c2cc3ccccc3oc2=O)cc1NC(=S)NC(=O)c1ccc2c(c1)OCCO2` is -2.77% (inactive).
On to `CSc1nsc(/C=C/Nc2ccc(C)cc2)c1C#N`, for which the Potency is 15.8 µM (active).
For `Cc1cc(/C=C2\SC(=S)N(Cc3ccco3)C2=O)c(C)n1-c1cccnc1`, the Potency was 9.2 µM (active).
Same read-out and setting: with `CCN(CC)c1ccc2c(c1)OC(N)=C(C#N)C2c1cccnc1` (centres undefined) the figure was 15.8 µM (active).
For `COc1ccc(N/C=C\C(=O)c2ccc(Br)cc2)cc1OC`, the Potency is 18.4 µM (active).
Regarding `COc1ccccc1/C=N/NC(=S)Nc1cccnc1`, the max response is -12.2% (inactive).
In the case of `COC(=O)COc1cccc2c(=O)n(CC(=O)NCc3ccccc3)ccc12`, the Potency is 6.27 µM (active).
As to `Fc1ccc(CNc2nc3ccccc3n3nnnc23)cc1`, the Potency is 23.1 µM (active).
Take `Cc1ccccc1OCCc1c(C)[nH]c(=S)[nH]c1=O`: the Potency was 2.5 µM (active).
For the compound `COc1ccc(NC(=O)C(NC(=O)/C=C\c2ccc3c(c2)OCO3)c2ccccc2)cc1` (centres undefined), the max response was -17% (inactive).
On to `CCOc1ccc(C(=O)COC(=O)Cc2n[nH]c(=O)c3ccccc23)cc1`, for which the Potency is 15.8 µM (active).
With `CC[n+]1ccccc1/C=C1\Sc2ccc(C)cc2N1C`, the Potency was 20.6 µM (active).
The same measure, in the same setting: with `COc1cccc(-c2cnc3c(NC=O)cc(-c4cc(OC)c(OC)c(OC)c4)cn23)c1` the figure was 9.94 µM (active); with `Cc1ccc(/C=C2/NC(=O)N(Cc3ccccc3F)C2=O)s1`, 8.2 µM (active).
Turning to `Cc1ccc(NC(=O)c2ccc([N+](=O)[O-])s2)cc1S(=O)(=O)N1CCOCC1`, the max response was -5.77% (inactive).
Consider `COc1cccc(C2CC(c3ccccc3)=NN2S(=O)(=O)c2ccc(C)cc2)c1OC` (centres undefined), for which the Potency is 18.4 µM (active).
Take `Cc1ccc(C(=O)NN(C)c2nc3ccccc3nc2C(F)(F)F)cc1`: the Potency was 6.27 µM (active).
`CC1(C(=O)NCc2ccccc2)Cc2c(-c3ccc(C(N)=O)cc3)ccnc2O1` (centres undefined): the Potency was 6.27 µM (active).
On the same count and under the same terms, the figure for `COc1cc(/C=C(\C#N)c2nc3ccccc3[nH]2)ccc1O` is 2.31 µM (active).
On to `COc1cc(/C=C2\SC(=Nc3ccccc3)NC2=O)cc(Cl)c1O`, for which the Potency is 3.66 µM (active).
Consider `CC1CCN(C(=O)C(C)Sc2nc(-c3ccccc3)cc(C(F)(F)F)n2)CC1` (centres undefined), for which the max response was 2.38% (inactive).
Consider `COc1ccc(S(=O)(=O)NN(C)c2nc(C(F)(F)F)nc3ccccc23)cc1`, for which the Potency was 7.04 µM (active).
Consider `CCN1CCN(c2c(/C=C3\SC(=S)N(Cc4ccco4)C3=O)c(C)c(C#N)c(=O)n2C)CC1`, for which the Potency is 20.6 µM (active).
As to `CN1C(=O)C(O)(C2COC(C)(C)CC2=O)c2cc(Br)ccc21` (centres undefined), the max response was -0.606% (inactive).
In the case of `CCOc1ccc(S(=O)(=O)N(CC(=O)N/N=C/c2ccc(-c3ccc([N+](=O)[O-])cc3)o2)c2ccccc2)cc1`, the Potency was 11.2 µM (active).
Still for that read-out and setting: the figure for `Cc1ccc(NC(=O)/C=C/c2ccc([N+](=O)[O-])s2)cc1` is 5.17 µM (active).
With `FC(F)(F)c1ccccc1NC(=S)NN=C1CCCCCC1`, the max response is 19.2% (inactive).
For `CC(=O)Nc1cccc(-c2ccnc3c2CC(C)(C(=O)NCc2cccs2)O3)c1` (centres undefined), the Potency was 3.14 µM (active).
